GRK2 aptamer HTS – blocks RNA aptamer binding to human GRK2 | bead flow cytometry, FAM-aptamer displacement from GRK2 | inhibition of aptamer binding, % at 10 µM | AID 488847 | 0.59% of 330,000 active | P25098;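 active = inhibition of aptamer binding above 40%, roughly 3 SD of noise, on plates passing a quality check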;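 note: median bead fluorescence of bound FAM aptamer so fluorescent compounds give negative values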
Neddyl block – blocks human cullin neddylation | 0.58% of 360,000 active | inhibition, % at 25 µM | P61081+Q13564 | TR-FRET cullin neddylation, biochemical; in the data active = inhibition above about 36%
Target sequence (P61081 whole entry, looked up): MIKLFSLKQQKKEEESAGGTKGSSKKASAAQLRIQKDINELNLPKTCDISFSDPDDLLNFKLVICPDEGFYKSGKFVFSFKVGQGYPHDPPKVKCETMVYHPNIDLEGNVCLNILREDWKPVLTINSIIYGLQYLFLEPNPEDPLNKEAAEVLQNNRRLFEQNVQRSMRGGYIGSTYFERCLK
Target sequence (Q13564 whole entry, looked up): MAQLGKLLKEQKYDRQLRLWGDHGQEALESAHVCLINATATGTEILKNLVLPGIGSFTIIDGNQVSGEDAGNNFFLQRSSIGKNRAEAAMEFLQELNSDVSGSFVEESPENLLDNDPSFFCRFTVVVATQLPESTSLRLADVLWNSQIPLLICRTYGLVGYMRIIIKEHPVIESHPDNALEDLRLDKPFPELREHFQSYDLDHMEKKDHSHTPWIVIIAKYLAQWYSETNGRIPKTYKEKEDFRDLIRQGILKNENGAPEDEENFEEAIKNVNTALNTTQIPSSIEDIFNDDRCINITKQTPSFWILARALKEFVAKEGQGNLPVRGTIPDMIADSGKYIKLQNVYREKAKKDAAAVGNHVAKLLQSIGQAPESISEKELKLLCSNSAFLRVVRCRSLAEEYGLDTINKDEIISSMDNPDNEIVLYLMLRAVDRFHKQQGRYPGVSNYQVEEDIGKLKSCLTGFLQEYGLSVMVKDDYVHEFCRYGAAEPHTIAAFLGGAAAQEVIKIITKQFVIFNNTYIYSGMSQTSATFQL
Cardio protect – myocardial damage modulation in H9c2 cells. H9c2 cardiomyocytes, H2O2 injury protection, ATPLite, 2 h. 0.63% of 360,000 active. protection from H2O2 cell death, % at 20 µM;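 active = compounds giving at least 50% protection of heart cells from peroxide-induced death in the single-dose screen, raw or plate-pattern-corrected value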;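 note: 0% = DMSO wells with peroxide and 100% = DMSO wells without peroxide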
HDAC3 inhib – blocks human histone deacetylase 3; recombinant HDAC3, fluorogenic peptide/trypsin coupled, fluorescence; O15379; AID 2718; inhibition, % at 8.3 µM; 0.15% of 320,000 active; in the data active = inhibition above about 26%, passing the limit was not always enough
Starred values were filed as active, the others as inactive; ? = inconclusive; · = not tested or not shown. This is a sample that favours compounds with a hit; in the whole collection about 1.8% have one here.

SMILES | GRK2 aptamer HTS | Neddyl block | Cardio protect | HDAC3 inhib
CCC1CSC(Nc2ccc(C(=O)/C=C/c3ccc(OC)c(OC)c3)cc2)=N1 (stereo not drawn) | 48* | -2 | -7 | -2
C/C(=N\Nc1nc(C)cc(C)n1)c1ccc(C)o1 | 0 | 5 | 2 | ?
COc1ccc(S(=O)(=O)N2CCN(Cc3cccc(Cl)c3)CC2)cc1 | 1 | 4 | -3 | 5
O=C(Cc1ccc(Cl)cc1)Nc1ccc2c(c1)C(=O)NC2=O | 6 | 51* | -13 | 1
Cc1cccn2c(=O)c(/C=N/O)c(NCc3ccccc3)nc12 | 2 | 43* | -4 | 6
O=C(Cc1cccs1)Nc1ccc(F)c(S(=O)(=O)N2CCOCC2)c1 | 2 | -9 | 2 | ·
CCn1c(/C=C/c2ccc(O)cc2)nc2ccccc2c1=O | 0 | 23 | 6 | -4
Cc1cc(C)cc(NC(=O)CSc2ccc(-c3ccccn3)nn2)c1 | 3 | -13 | 67* | 2
CCN(CC)c1ccc(/C=N/NC(=S)NCc2ccccc2)c(O)c1 | 42* | 25 | 32 | -6
COc1ccc(N2CC(C(=O)NCc3n[nH]c(=O)c4ccccc34)CC2=O)cc1 (stereo not drawn) | · | 4 | 65* | ·
C=CCc1cccc(/C=N/NC(=O)c2ccc3nc[nH]c3c2)c1O | 1 | 2 | 50* | 12
CCCCN(CC)C(=O)c1cc2cc3ccc(OC)cc3nc2o1 | 2 | 56* | 4 | -22
COc1ccc(S(=O)(=O)Oc2ccc(C(=S)N3CCOCC3)cc2OC)cc1 | 10 | 0 | -5 | 2
O=C(Nc1ccccc1)c1nc[nH]c1C(=O)NCCCCCCNC(=O)c1[nH]cnc1C(=O)Nc1ccccc1 | 0 | -7 | 97* | -1
CCc1nnc(SCC(=O)Nc2ccc(NC(C)=O)cc2)n1-n1cccc1 | 0 | 13 | -3 | 3
Cc1ccc(C(=O)Nc2scc(-c3ccccc3)c2C(=O)O)cc1 | 0 | 41* | -14 | 2
O=C(NCc1cccnc1)C1CC(=O)N(c2ccc(Cl)cc2)C1 (stereo not drawn) | 2 | -3 | -3 | 4
O=C(Nc1cc(NC(=O)c2ccccc2F)ccc1Cl)c1ccccc1 | 0 | 4 | -1 | 7
CC(=O)c1ccc(NC(=O)c2cccs2)cc1 | 0 | -3 | -9 | 1
CCCCCCc1c(C)c2ccc(OCC(=O)N3CCC[C@H]3C(=O)O)c(C)c2oc1=O | 2 | 49* | 4 | -12
COc1ccc(-n2c(SCC(=O)Nc3ccc([N+](=O)[O-])cc3OC)nc3ccccc32)cc1 | 0 | 0 | -1 | ·
Cc1nn(C2CCS(=O)(=O)C2)c(C)c1CN(C)C(=O)c1ccc(Cl)cc1 (stereo not drawn) | 0 | -10 | -5 | -2
O=C(N/N=C/c1cccc(F)c1)c1cc(-c2ccco2)nc2ccccc12 | 43* | 40* | -15 | -11
CCOP(=O)(OCC)/C(C#N)=C/c1ccc([N+](=O)[O-])cc1 | 2 | -13 | 2 | 2
CC(OC(=O)CN1C(=O)c2ccccc2C1=O)C(=O)N(C)c1ccccc1 (stereo not drawn) | 2 | -8 | -2 | 3
SMILES | GRK2 aptamer HTS | Neddyl block | Cardio protect | HDAC3 inhib
O=C(N/N=C/c1ccccc1O)C1SCCCS1 | 2 | · | 70* | -4
COc1ccccc1CN(C)C(=O)c1ccc(S(=O)(=O)NCc2ccco2)cc1 | 44* | 12 | -5 | -2
COc1ccc(-c2cc(C(=O)NNC3=NCCC3)c3c(C)nn(-c4ccccc4)c3n2)cc1 | 0 | 23 | 84* | 1
Cc1ccc2c(c1)-c1cc(C)nn1C(c1ccc3c(c1)OCO3)N2 (stereo not drawn) | 2 | · | -2 | -4
COc1ccc(Nc2nc(Cl)nc(N3CCN(c4ccc(OC)cc4)CC3)n2)cc1 | 1 | · | · | 2
COc1ccc(CNn2c(-c3cccs3)nc3ccccc3c2=O)cc1OC | 2 | 3 | 67* | 2
COc1cc(S(C)=O)ccc1-c1nc2ncccc2[nH]1 (stereo not drawn) | 0 | · | 6 | -23
Cn1cncc1C#Cc1ccc2cc(CCCO)oc(=O)c2c1 | 0 | 45* | -1 | -3
Cc1cc(Br)c(OCc2ccc(C(=O)N/N=C/c3ccc[nH]3)cc2)c(Br)c1 | 0 | 41* | -25 | 2
CCOC(=O)C1CCN(c2cc3c(cc2NC(=O)c2ccc(F)cc2)n(C)c(=O)n3C)CC1 | 3 | 7 | 81* | 1
C/C(=N\NC(=O)c1cc(-c2cccnc2)nc2ccccc12)c1ccc(O)cc1O | 3 | 5 | 52* | 6
Cc1ccc(C)c(S(=O)(=O)N2CCN(C(=O)Cn3[nH]c(=O)c4ccccc4c3=O)CC2)c1 | 0 | 10 | 61* | -8
Cc1cc(C(C)(C)C)ccc1OCC(=O)N/N=C\c1c(C)n(C)n(-c2ccccc2)c1=O | 3 | 1 | -7 | -6
C[C@@H]1CN([C@H](C)CO)C(=O)c2cc(NC(=O)Nc3ccc(C(F)(F)F)cc3)ccc2O[C@H]1CN(C)C(=O)Nc1ccc(F)cc1 | · | -5 | -2 | ·
O=C(Oc1ccc2c(-c3ccccc3)cc(=O)oc2c1)C1CCCCC1 | 1 | · | 88* | -1
CC(=O)Nc1cc(-c2cccc(C(=O)N(C)C)c2)cn2c(-c3ccc(C(C)=O)cc3)cnc12 | · | 25 | 55* | ·
C[C@@]12CCC=C[C@H]1[C@H](c1ccc(F)c(/C=C/c3ccccc3)c1)N(Cc1ccccc1)C2=O | 2 | 16 | -8 | 31*
CC(/C=C/c1ccccc1)=N/NC(=O)c1cc([N+](=O)[O-])cc([N+](=O)[O-])c1 | 0 | -38 | 65* | 1
COc1ccc(-n2nc(C(=O)NCC(=O)NC(C)C)c3ccccc3c2=O)cc1Cl | 1 | -2 | -8 | 8
Cc1c(C(=O)N/N=C/c2ccc(-c3ccccc3[N+](=O)[O-])o2)sc(N)c1C#N | 4 | -5 | 27 | -4
CCOC(=O)C(Cc1ccc(NC(=O)/C(=C/c2ccccc2)NC(=O)c2ccccc2)cc1)N1C(=O)c2ccccc2C1=O (stereo not drawn) | 1 | 15 | 42 | 0
c1ccc(-c2oc3ncnc(NCCN4CCOCC4)c3c2-c2ccccc2)cc1 | 1 | 36 | 53* | -4
Cc1occc1C(=O)N/N=C/C(Br)=C\c1ccccc1 | 0 | -22 | -12 | 10
c1ccc(-c2nnc(-c3ccco3)o2)cc1 | 1 | 42* | -8 | -25
CSc1ccc(CN2CCC(C)(Oc3cccc(Cl)c3)C2)cc1 (stereo not drawn) | · | -14 | -2 | ·
SMILES | GRK2 aptamer HTS | Neddyl block | Cardio protect | HDAC3 inhib
NC(=O)c1nsc(C(=O)N(Cc2ccco2)C(C(=O)NCc2ccc(F)cc2)c2ccc(O)cc2)c1N (stereo not drawn) | 0 | 35 | 54* | 2
CCOC(=O)C1=C(C)NC(C)=C(C(=O)OCCNC(=O)c2cccnc2)C1c1cccc([N+](=O)[O-])c1 (stereo not drawn) | 0 | -9 | 69* | 11
COc1c(C)cc(Br)cc1C(=O)Nc1cccc(-c2nc3ncccc3o2)c1 | 1 | -6 | 115* | 0
Cc1ccc([N+](=O)[O-])cc1CN1CCN(c2ncc(Cc3ccccc3)cn2)CC1 | · | -5 | · | ·
CCCC1=NN2C(=N)/C(=C\c3cc(C)n(Cc4ccccc4)c3C)C(=O)N=C2S1 | 1 | 18 | -3 | -1
COc1ccc(-c2cc(C(=O)NNC(=O)c3csc(N4CCOCC4)n3)c3ccccc3n2)cc1OC | 1 | 25 | 44 | 1
Cc1ccn2cc(C(=O)Nc3ccc4c(c3)OCCO4)nc2c1 | 0 | 10 | -14 | 7
CCOC(=O)c1ccc(NC(=O)Nc2ccc(OC)c(OC)c2)cc1 | 0 | 12 | 20 | 5
COc1cc(/C=N/NC(=O)c2cnn3c(C)cc(-c4ccccc4)nc23)ccc1O | 0 | -23 | 76* | -9
